MITF act: activators of MITF-driven TRPM1 promoter activity in SK-MEL-5 cells; SK-MEL-5 TRPM1-promoter luciferase, 24 h; % of positive control, neutral wells = 0; AID 588334; activation, % at 12.5 µM; 0.75% of 300,000 active;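 active means mean activation of at least 80% with every replicate also reaching 80%; inconclusive means mean reaches 80% but some replicate falls short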;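 further: 0% = neutral control wells and 100% = parthenolide positive control wells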
F508del corr: correctors of CFTR F508del function in bronchial epithelial cells | CFBE cells, YFP halide quenching; stimulated with forskolin plus potentiator P3; % fluorescence drop versus neutral controls | activity (quench increase), % at 7.58 µM | 0.36% of 350,000 active;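 active means mean added fluorescence quench of at least 8% versus neutral control, with both replicates also reaching 8%; inconclusive means only one of the mean or replicate conditions met; inactive means mean below 8% and not both replicates reaching 8%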;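 further: cells transiently co-express mutant CFTR-F508del with the halide-sensitive YFP; corrector assay measuring rescue of mutant channel to the surface after 24 h compound exposure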
Wnt act: Wnt/beta-catenin pathway activation; Wnt/beta-catenin reporter cell assay, activator, plate reader; activation, % at 9.35 µM; 1.2% of 300,000 active; in the data active means activation above about 30%, passing the limit was not always enough; inconclusive means no clear call, values can overlap the other calls;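 further: 0% = neutral control wells and 100% = positive control wells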
GSIS activator: GLuc luminescence reporter in INS-1E cells, primary screen for activators of glucose-dependent secretion of insulin; INS-1E GLuc reporter insulin secretion, 2-3 h; activation, % at 16.6 µM; 0.61% of 370,000 active;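 active means lowest replicate activation of at least 40%, so every replicate reaches that level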;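 further: 0% = median of neutral control wells and 100% = median of IBMX positive control wells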
Env fusion inh: inhibitors of HIV Env-mediated cell fusion | inhibition, % at 12.3 µM | AID 651610 | HeLa-JRFL Env/CEM21 cell fusion, luciferase | 1.1% of 360,000 active;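 active means mean replicate inhibition score of at least 50 and every replicate individually at or above 50; inconclusive means only one of the two criteria met; inactive means mean below 50 and not all replicates reaching 50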;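 further: 0% = plate neutral controls and 100% = maraviroc near 300 nM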
Active calls of the source: *; ? = inconclusive; nt = no result given; [ ] = dose if it differs, or a comment. An excerpt weighted towards active compounds, which were near 2.7% of everything screened.

SMILES	MITF act	F508del corr	Wnt act	GSIS activator	Env fusion inh
CCOC(=O)N=Nc1c(O)n(CC(=O)OC)c2ccccc12	1	nt	2	5	10
Cc1cc(N2CCN(C(=O)OC(C)(C)C)C[C@H]2C)ccc1N1CCS(=O)(=O)CC1	nt	2	-2	19	62*
CCCC#Cc1ccc2c(c1)O[C@H](CN(C)C(C)=O)[C@@H](C)CN([C@@H](C)CO)S2(=O)=O	nt	3	nt	-2	-9[16.7 µM]
Cc1cccc(NC(=O)/C=C/c2ccc(Cl)cc2)n1	90*	nt	nt	-18	-192
CC(C)c1ccc(/C=N/NC(=O)C2CCCC2)cc1	140*	-2	27	-12	-94
Cc1ccc(O)c(N=Nc2ccccc2)n1	68	0	41*	-2	-24
Cc1nn(C(=O)c2cccs2)c(N)c1-c1ccccc1	90*	5	47*	-25	-52
CC12CCC(C(=O)Nc3nccs3)(OC1=O)C2(C)C (stereo unspecified)	nt	nt	-5	nt	-27
O=C(O)c1cc2c(s1)-c1ccccc1CC2	1	nt	-1	-3	11
CCOC(=O)[C@]12CCC=C1N(Cc1cccc3ccccc13)C(=O)[C@H](CC(=O)NCC13CC4CC(CC(C4)C1)C3)C2	nt	0	-7	9	-62
COc1ccccc1-c1cnn2c(NC3CCCC3)cc(C)nc12	140*	4	25	-17	-25
NC(=O)CC(NC(=O)Cc1ccc(Br)cc1)c1ccc(N2CCC(Br)CC2)c([N+](=O)[O-])c1 (stereo unspecified)	0	-4	-6	nt	63*
CN(C)C(=O)C[C@@H]1C[C@H]2c3cc(NC(=O)Nc4ccccc4)ccc3O[C@H]2[C@@H](CO)O1	nt	1	nt	4	13[16.7 µM]
O=C(/C=C/c1ccccc1)Nc1scc(-c2ccccc2)c1C(=O)O	40	-1	15	-21	-5
O=C(Cc1c(O)c2ccccc2[nH]c1=O)NC1CCCCCC1	1	nt	0	nt	nt
COc1ccc(CN(C)C[C@@H]2OCCCC[C@@H](C)Oc3ccc(NS(=O)(=O)c4c(C)noc4C)cc3C(=O)N([C@H](C)CO)C[C@@H]2C)cc1	nt	-2	nt	-2	-8[16.7 µM]
CNC(=O)C[C@H]1CC[C@@H]2[C@@H](COc3ccc(NS(=O)(=O)c4ccc(F)cc4)cc3C(=O)N2C)O1	nt	1	nt	2	7[16.7 µM]
CCc1cc2ccc(OC)cc2nc1SCC(=O)Nc1cc(C)on1	-11	nt	-1	48*	nt
CCC(=O)OCC(=O)N=c1sccn1Cc1ccccc1Cl	-12	-1	2	17	9
CC(C)c1ccc(NC(=O)c2csnn2)cc1	84*	-1	20	7	nt
O=C(/C=C(\Nc1cc(Cl)c(Cl)c(Cl)c1)c1ccccc1)c1ccccc1	nt	0	8	4	10
N#Cc1ccccc1OCC(=O)NCCNC(=O)COc1ccccc1C#N	4	0	2	-6	-3
COc1ccc(/C=C2/C(=O)OCc3cc(OC)c(OC)cc32)cc1	0	nt	nt	113*	47
Cc1cccc2ccccc12	nt	1	0	17	nt
C[C@@H]1CN([C@H](C)CO)C(=O)Cc2cc(NS(=O)(=O)c3cccs3)ccc2O[C@@H]1CN(C)Cc1ccc(Cl)c(Cl)c1	nt	-1	nt	-13	4[16.7 µM]
SMILES	MITF act	F508del corr	Wnt act	GSIS activator	Env fusion inh
CCOC(=O)Cc1nn(Cc2ccccc2)c(=O)c2ccccc12	-8	0	1	89*	20
COc1cc(CNS(=O)(=O)c2ccc3c(c2)CC(C)N3C(=O)C2CCC2)cc(OC)c1OC (stereo unspecified)	-19	-2	-5	-14	57*
Cc1ccc(S(=O)(=O)N2CCCCC2)cc1	-19	0	-1	14	17
CC(Sc1nnnn1C)C(=O)Nc1ccccc1 (stereo unspecified)	0	0	-2	8	15
O=C(c1ccccc1F)N1N=C(C(F)(F)F)CC1(O)c1ccccc1 (stereo unspecified)	nt	-1	-4	-30	-25
O=C(NC12CC3CC(CC(C3)C1)C2)N(Cc1ccccc1)Cc1ccncc1	8	-3	-1	-30	62*
CCOc1ccc(/C=N/NC(=O)c2nnn(-c3nonc3N)c2CN2CCC(C)CC2)cc1	3	0	-4	-23	8
COc1ccc(-c2[nH]c3ccccc3c2SCCN)cc1	9	-2	-1	57*	16
CCCNC(=O)Nc1cccc(NC(C)=O)c1	-7	0	1	12	7
Cc1ccc(NC(=O)c2ccccc2)cc1	nt	nt	nt	21	-126
COc1ccc(NC(=O)CSc2ccccn2)cc1	nt	nt	36*	nt	-26
COc1ccc2c(c1)oc(=O)c1cc(OC)ccc12	92*	0	6	16	nt
CC(C)CC(COCc1cccc(C(F)(F)F)c1)N1CCN(C(=O)c2cccc(C(F)(F)F)c2)CCC1=O (stereo unspecified)	-4	4	-4	-2	67*
C[C@@H]1CN([C@@H](C)CO)C(=O)Cc2cc(NC(=O)c3ccncc3)ccc2O[C@H]1CN(C)Cc1ccc(Cl)c(Cl)c1	nt	-2	nt	-18	73*[16.7 µM]
CC1CCCN(C(=O)c2ccc(S(=O)(=O)N3CCC(c4nc5ccccc5s4)CC3)cc2)C1 (stereo unspecified)	-10	nt	nt	nt	68*
COC(=O)C[C@H]1C[C@@H]2c3cc(NS(=O)(=O)c4ccccc4)ccc3O[C@@H]2[C@H](CO)O1	nt	2	nt	-3	30[16.7 µM]
O=C(C[C@@H]1CC[C@@H]2[C@H](COC[C@H](O)CN2C(=O)Nc2cccc(F)c2)O1)NCc1ccccc1Cl	nt	-1	nt	-12	nt
C[C@]12CC[C@@H]3c4ccc(OS(=O)(=O)O)cc4CC[C@H]3[C@@H]1CCC2=O	3	-6	-1	5	-4
C[C@@H]1CCCCO[C@@H](CN(C)C(=O)Cc2ccccc2)[C@H](C)CN([C@@H](C)CO)C(=O)c2cc(NS(=O)(=O)c3ccc(F)cc3)ccc2O1	nt	1	nt	-21	-26[16.7 µM]
O=C1c2cccc3c(N4CCCCC4)ccc(c23)C(=O)N1c1cccc(O)c1	23	14*	12	6	-30
COc1ccc(CCNc2ccc(N3C(=O)CC(C)C3=O)cc2[N+](=O)[O-])cc1 (stereo unspecified)	-14	0	-3	13	-3
CCc1cnc(N2[C@@H](C#N)[C@H](c3ccc(C#Cc4ccccc4F)cc3)[C@@H]2CO)s1	nt	-1	nt	-2	59*[16.7 µM]
O=C(CSc1nnc(-c2ccc(O)cc2)o1)Nc1cccc(O)c1	66	1	34*	-2	-29
CCN(c1ccccc1)S(=O)(=O)c1ccc(C(=O)Nc2c(C)n(C)n(-c3ccccc3)c2=O)cc1	7	2	-4	-17	57*
C[C@H](CO)N1C[C@H](C)[C@@H](CN(C)C(=O)CN(C)C)Oc2cc(C3=CCCCC3)ccc2S1(=O)=O	nt	-1	nt	7	0[16.7 µM]

Source: PubChem BioAssay
